# Bioassay records (PubChem)
# Mac1 fbg inh = blocks human CD11b/CD18 adhesion to fibrinogen. P05107+P11215. K562 CD11b/CD18 adhesion to fibrinogen, ATPlite luminescence; Mn2+ added to activate the integrin. inhibition, % at 10 µM. hit rate 0.54% among 93,000. AID 1497;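 active = primary inhibition of 50% or more at 10 µM, then 40% or more on retest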
# CYP2C19 activ = activators of human cytochrome P450 2C19; recombinant CYP2C19, luciferin-H EGE luminescence; hits give high values; 0 = fully inhibited enzyme, 1 = untreated enzyme; 96,000 tested, under 10 active; P33261; activation factor at 5 µM;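 active = activation factor of at least 2 at 5 µM in the primary screen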;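 note: 0 = wells with 2.5 mM tranylcypromine and 1 = vehicle-only wells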
# CYP2C9 inhib = human CYP2C9 inhibition; P11712; CYP2C9 Supersomes, luciferin-H conversion, luminescence; inhibition, % at 5 µM; hit rate 20% among 96,000; AID 777;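 active = blocking of liver enzyme CYP2C9 beyond about 50% at 5 µM, limit read from the data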
# Mac1 fbg enh = enhancers of human CD11b/CD18 binding to fibrinogen | K562 CD11b/CD18 adhesion to fibrinogen, ATPlite luminescence | P05107+P11215 | hit rate 0.07% among 93,000 | AID 1499 | activation, % at 10 µM;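 active = 10 µM primary screen giving 50% or more activity, confirmed by 40% or more on retest at that dose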
# CYP2C9 act = activators of human CYP2C9; P11712; recombinant CYP2C9, luciferin-H conversion, luminescence; hits give high values; factor 1 = untreated enzyme, 0 = blocked; activation factor at 5 µM; hit rate 1.4% among 96,000; AID 1024;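 active = activation factor of 2 or more for CYP2C9 at a 5 µM dose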;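 note: 0 = sulfaphenazole-blocked wells and 1 = vehicle-only wells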
# CYP2C19 inh = blocks human cytochrome P450 2C19 | CYP2C19 Supersomes, luciferin-H EGE luminescence, 30 min | P33261 | AID 778 | inhibition, % at 5 µM | hit rate 21% among 96,000;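 active = CYP2C19 inhibition above a set limit at 5 µM in the primary screen, cut at about 50% in these data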;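 note: plate controls were negative control wells for no effect and 2.5 mM tranylcypromine positive control for full effect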
# The depositor's hits bear a star; . = no result shown. Shown are actives, neighbours in structure and some others; about 28% of the full set was active somewhere.
SMILES,Mac1 fbg inh,CYP2C19 activ,CYP2C9 inhib,Mac1 fbg enh,CYP2C9 act,CYP2C19 inh
Oc1ccc(/C=N/NP(=S)(c2ccccc2)c2ccccc2)cc1,22,0.2,86*,-5,0.1,79*
COCCNC(=O)c1c(N)n(Cc2ccco2)c2nc3ccccc3nc12,14,0.9,27,1,0.7,10
CC1CCCC(NC(=O)COC(=O)Cc2ccccc2)C1C (stereo unspecified),-4,0.8,-23,-2,1.2,24
CN(C)C(=O)Oc1cccc2c(OC(=O)N(C)C)cccc12,-9,1.1,21,0,0.8,-10
Cc1cc(OC(=O)CCNC(=O)OC(C)(C)C)c2c3c(c(=O)oc2c1)CCC3,-1,0.7,29,-3,0.7,29
CC1CCCCN1CC(=O)c1ccc2cc[nH]c2c1 (stereo unspecified),-5,0.8,25,7,0.7,18
COc1ccc2c(c1OC)C(=O)OC2c1c(O)n(C2CCCCC2)c(=O)[nH]c1=O (stereo unspecified),-21,0.9,69*,-1,0.3,6
CC(Cc1ccccc1Sc1ccccc1O)N(C)C (stereo unspecified),-13,0.4,21,-5,0.8,61*
CCCC(=O)c1c(O)[nH]c(=O)[nH]c1=O,-14,1.2,-5,1,1.1,-16
O=C(C1CC(c2ccccc2O)=NO1)N1CCC2(CC1)OCCO2 (stereo unspecified),-8,0,3,-4,1,100*
Cc1cc(OCc2ccc([N+](=O)[O-])cc2)c2c3c(c(=O)oc2c1)CCCC3,-9,0.4,79*,1,0.2,60*
CC(C)N1C(=O)NC(=O)C2(Cc3cc([N+](=O)[O-])ccc3N(C)C2c2ccccc2)C1=O (stereo unspecified),-3,.,.,0,.,.
CC(C)Sc1nnc([C@@H](N)Cc2c[nH]c3ccccc23)o1,-8,0.2,18,2,0.8,77*
Cc1ccc(N(C)C(=O)Oc2cccc3cccnc23)cc1,2,0.1,49,-1,0.5,87*
Cc1cc(O)c(CN2CCN(c3ccccc3)CC2)cc1C,-4,0.6,20,-3,0.8,38
CCOC(=O)c1c(C)n(Cc2ccc3c(c2)OCO3)c2ccc(O)cc12,16,0.7,42,120,0.6,25
CC(=NCCCN1CCOCC1)c1c(O)[nH]c(=O)[nH]c1=O,-5,1,3,-1,1,3
Cc1cc(OC(=O)c2ccco2)c2c3c(c(=O)oc2c1)CCC3,8,1.2,-14,-2,1.1,-20
CCCCn1c(N)c(C(=O)NCCN2CCOCC2)c2nc3ccccc3nc21,-9,1,14,1,0.9,-5
COc1ccc(C2C(C#N)=C(N)Oc3c2c(=O)oc2ccccc32)cc1Cn1cc([N+](=O)[O-])cn1 (stereo unspecified),.,0.7,97*,.,0,33
COc1cc(C2SCC(=O)Nc3c2c(C)nn3-c2ccccc2)cc(OC)c1OC (stereo unspecified),-6,0.2,69*,-9,0.3,79*
CCOc1ccccc1N1C(=O)NC(=O)/C(=C/c2ccc3c4c(cccc24)CC3)C1=O,.,0.9,-306,.,4.1*,7
COc1cc(-n2c(=S)[nH]c3ccccc3c2=O)c(Cl)cc1Cl,.,0.1,58*,.,0.4,90*
O=C(COc1ccccc1)N1CCN(Cc2c[nH]c3ccccc23)CC1,-2,1,12,-2,0.9,3
Cc1nn(C2CCOC(C)(C)C2)c2c1C(c1ccc3c(c1)OCO3)SCC(=O)N2 (stereo unspecified),2,1,-8,-4,1.1,-3
SMILES,Mac1 fbg inh,CYP2C19 activ,CYP2C9 inhib,Mac1 fbg enh,CYP2C9 act,CYP2C19 inh
COc1ccc(C2SCC(=O)Nc3c2c(C)nn3C2CCOC(C)(C)C2)cc1 (stereo unspecified),.,0.9,10,.,0.9,8
O=S(=O)(c1ccccc1)N1CN2CCN(C2)C1,-10,0.9,5,3,0.9,6
CCOC(=O)CNC(=O)CSP(=S)(OCC)OCC,-6,0,70*,0,0.3,96*
CC1(C)CC(n2[nH]c(=O)c3c2NC(=O)CSC3c2ccc(F)cc2)CCO1 (stereo unspecified),10,0.9,7,3,0.9,11
COCCCn1c(N)c(C(=O)Nc2sc3c(c2C(=O)OC)CCCC3)c2nc3ccccc3nc21,.,1,12,.,0.9,4
COCCCn1c(N)c(C(=O)OC(C)COC)c2nc3ccccc3nc21 (stereo unspecified),-6,0.7,59*,-4,0.4,31
